Our source for the AC50 and outcome values is PubChem BioAssay (EPA / NIEHS).

Assay [1] can be described thus: STM_H9_OrnithineISnorm_perc: Stemina devTOX quickPredict H9 human embryonic stem cell (hESC)-based Assay for Ornithine (ORN) Metabolite Biomarker, Normalized (AID 2283712; active = hit-call score of the fitted dose curve at least 0.9, where 1 is the maximum; inactive = score below 0.9;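 also: ornithine released into spent medium during last day measured by mass spectrometry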). In a few lines:
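H9 human embryonic stem cells kept pluripotent receive test chemical over 72 h, refreshed daily by media exchange. Media from the closing 24 h is deproteinized and analysed by UPLC-HRMS on an amide column; ornithine signal is scaled to labelled standard and vehicle.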

Assay [2] is described as follows: STM_H9_CystineISnorm_perc: Stemina devTOX quickPredict H9 human embryonic stem cell (hESC)-based Assay for Cystine (CYSS) Metabolite Biomarker, Normalized (AID 2283713; active = hit-call score of the fitted dose curve at least 0.9, where 1 is the maximum; inactive = score below 0.9). The method in brief:
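H9 hESC, pluripotent; compound 72h, re-dosed q24h with medium change. Last-24h medium → 40% acetonitrile deproteinization → UPLC-HRMS. CYSS area / C13-CYSS standard, then % of 0.1% DMSO median.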

Assay [3] in a line: STM_H9_OrnCyssISnorm_ratio: Stemina devTOX quickPredict H9 human embryonic stem cell (hESC)-based Assay for Ornithine (ORN):Cystine (CYSS) Ratio (AID 2283714). In a few lines:
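Steps: H9 hESCs in pluripotent state dosed 72h, medium plus compound renewed every 24h; conditioned medium from the final 24h deproteinized in 40% acetonitrile; ORN and CYSS quantified by UPLC-HRMS with C13 spike-ins; ratio relative to vehicle.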

Assay [4] can be described thus: Tanguay_ZF_120hpf_ActivityScore_legacy: (Legacy) Oregon State University Tanguay Lab 120 Hour Post-fertilization zebrafish Assay Score for Activity (AID 2283742).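 As to AC50: dechorionated Tropical 5D wild-type zebrafish embryos held singly per well; static exposure from 6 hpf until 120 hpf at 28 °C.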 The method in brief: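 Embryos are staged, enzymatically dechorionated at 4 hpf, placed individually at 6 hpf, then held in test chemical (0.64% DMSO) at 28C until 120 hpf. Mortality and malformations are scored by brightfield, with non-mortality endpoints skipped for dead embryos.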

Assay [5] can be described thus: ArunA_CellTiter_hNC: Viability Assessment in the ArunA Biomedical's Oris Neural Crest (hNC) Cell Migration Assay (AID 2283752). In a few lines: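 Cell titer was measured with the CellTiter Aqueous One reagent after 72 h of chemical dosing. Cells were H9-derived embryonic neural crest stem cells seeded on Matrigel, 60,000 per well, and given 16 h at 37C beforehand.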

A short description of assay [6]: ArunA_CellTiter_hNP: Viability Assessment in the ArunA Biomedical's Oris Neural Crest (hNC) Cell Migration Assay (AID 2283753). In a few lines: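 H9-derived hNP1 neuroprogenitors, 60,000/well on Matrigel, cultured 16 h, then 72 h chemical exposure in test medium. Cell titer via CellTiter Aqueous One; positive-direction fit vs DMSO.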
Assay [7] in a line: ArunA_Migration_hNP: ArunA Biomedical's Oris Neuroprogenitor (hNP) Cell Migration Assay (AID 2283754). The method in brief: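 Human H9-derived hNP1 neuroprogenitors on Matrigel with LIF/bFGF, plated around seeding stoppers for 16 h at 37C; stoppers removed at start of 72 h chemical exposure. Calcein-AM staining, fluorescence 494/517 nm in detection zone; loss-of-signal vs DMSO; cytochalasin D control.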

Assay [8] is described as follows: ArunA_Migration_hNC: ArunA Biomedical's Oris Neural Crest (hNC) Cell Migration Assay (AID 2283755). In a few lines:
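Human H9-derived neural crest stem cells, 60,000/well on Matrigel, 16 h at 37C, then 72 h chemical exposure after seeding-stopper removal. Migration into detection zone read as calcein-AM fluorescence (ex494/em517), relative to DMSO.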

Assay [9] is described as follows: ArunA_NOG_BranchPointsPerNeurite: ArunA Biomedical's Neurite Outgrowth (NOG) Assay for Branch Points Per Neurite (AID 2283759). In a few lines:
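Automated image analysis traced neurites (processes >10 um) from valid cell bodies after Hoechst and βIII-tubulin staining. hNN cells from H9 embryonic stem cells, 48 h exposure. Fitted bidirectionally against DMSO.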

Assay [10] has as its target Luciferin 4-monooxygenase (Photinus pyralis) (UniProt P08659). Briefly: CCTE_Simmons_QuantiLum_inhib_2: CCTE's Firefly Luciferase Inhibition Assay, Simmons Lab (AID 2283767).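 As to AC50: potency for inhibitors that lower luciferase luminescence relative to DMSO.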 In a few lines: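 Luminescence loss relative to DMSO vehicle defines inhibition; detection reagent containing 150 uM D-luciferin and 147 uM dATP (final, pH 7.8) is injected immediately before each read. Enzyme is preincubated with an 8-point titration (5 nM–87.5 uM final) for 30 min at 37C.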

Read-out in assay [11]: HMG-CoA synthase (HMGCS2), HMGCS2 (gene 3158)
Briefly: CLD_HMGCS2_48hr: CellzDirect (CLD) Gene Expression Assay for HMG-CoA synthase (HMGCS2) at 48 hours (AID 2283711). The method in brief: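 Primary human hepatocytes from two donors dosed daily for two days, 0.2% DMSO vehicle. HMGCS2 mRNA measured 48 h after dosing by quantitative nuclease protection assay with chemiluminescent read-out; induction fitted relative to DMSO, cytotoxicity flagged by microscopy.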

Assay [12] in a line: CEETOX_H295R_MTT_cell_viability: Viability Assessment in the CeeTox HT-H295R MTT Assay (AID 2283718; active = hit-call score of the fitted dose curve at least 0.9, where 1 is the maximum; inactive = score below 0.9). In a few lines:
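MTT reduction (0.5 mg/ml, 4 h at 37 C; absorbance at 570 and 650 nm) gave viability as background-corrected percent change versus controls. H295R cells had 48 h forskolin (10 uM) prestimulation, then 48 h chemical exposure at 0.1% DMSO.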

Read-out in assay [13]: sulfotransferase (SULT2A), SULT2A1 (gene 6822)
The assay is described as follows: CLD_SULT2A_48hr: CellzDirect (CLD) Gene Expression Assay for sulfotransferase (SULT2A) at 48 hours (AID 2283710).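 Also: hits raise SULT2A1 transcript above the 0.2% DMSO vehicle baseline.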 The method in brief: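 Primary human hepatocytes (two donor preparations) dosed daily for two days with chemicals at multiple concentrations, vehicle 0.2% DMSO; SULT2A1 mRNA induction at 48 h by quantitative nuclease protection assay, chemiluminescent read-out, fitted for gain of signal versus DMSO.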

Results filed as inconclusive are left out. Active and inactive are the calls of the source. The calls were made as follows, unless noted: active = hit-call score of the fitted dose curve at least 0.9, where 1 is the maximum; inconclusive = response in the unintended direction; inactive = score below 0.9.

Luciferin 4-monooxygenase (Photinus pyralis), sequence (P08659 whole entry, looked up): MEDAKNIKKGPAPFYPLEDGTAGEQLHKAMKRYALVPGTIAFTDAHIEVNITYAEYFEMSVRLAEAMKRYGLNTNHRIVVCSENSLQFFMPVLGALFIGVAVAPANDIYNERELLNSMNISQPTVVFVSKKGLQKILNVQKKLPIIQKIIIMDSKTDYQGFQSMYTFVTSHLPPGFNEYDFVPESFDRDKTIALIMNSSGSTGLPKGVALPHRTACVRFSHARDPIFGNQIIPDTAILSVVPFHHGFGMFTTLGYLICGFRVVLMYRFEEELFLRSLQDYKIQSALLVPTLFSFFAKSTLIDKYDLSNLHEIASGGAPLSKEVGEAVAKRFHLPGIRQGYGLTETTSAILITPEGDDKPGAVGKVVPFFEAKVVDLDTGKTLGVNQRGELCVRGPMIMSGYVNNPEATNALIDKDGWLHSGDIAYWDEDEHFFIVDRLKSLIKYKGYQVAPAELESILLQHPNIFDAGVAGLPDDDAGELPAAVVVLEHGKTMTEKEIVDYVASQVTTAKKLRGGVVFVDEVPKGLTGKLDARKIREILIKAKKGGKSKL

The AC50 is the concentration at which the activity in the assay is half-maximal. Regarding `CC(C)CCCCCCc1ccc(O)cc1`, the half-maximal activity concentration (AC50) in assay [1] is 73.4 µM (active); in assay [2], 70 µM (active); in assay [3], 75.7 µM (active); in assay [5], 5.59 µM (active); in [6], 9.76 µM (active); in assay [7] it was 17 µM (active). In assay [8], the AC50 was 4.41 µM (active). In addition, the result in assay [4], in [9] and in [10] was inactive.
As to `N#CSCSc1nc2ccccc2s1`, the AC50 in assay [1] is 17.2 µM (active); in [2], 15.2 µM (active); in assay [3] it was 16.4 µM (active); in [4], 0.11 µM (active); in assay [10], 0.435 µM (active).
With `O=C(O)c1ccccc1`, the compound was classed as inactive in assay [4].
On to `COC(=O)c1cccc(C)c1S(=O)(=O)NC(=O)Nc1nc(OCC(F)(F)F)nc(N(C)C)n1`, for which, in assay [11], the outcome was inactive.
In the case of `C#C[C@]1(O)CC[C@H]2[C@@H]3CCC4=CC(=O)CC[C@@H]4[C@H]3CC[C@@]21CC`, the outcome in assay [12] and in [4] was inactive.
Regarding `CCOC(=O)NCCOc1ccc(Oc2ccccc2)cc1`, the outcome in [13] and in assay [4] was inactive.
As for `CN(C)C(=O)Nc1ccc(Cl)c(Cl)c1`, the result in assay [1], in [12], in assay [4] and in assay [10] was inactive. Also, the AC50 in assay [2] is 70.5 µM (active); in assay [3], 82.4 µM (active).
For `CCCCCOC(=O)COc1cc(N2C(=O)C3=C(CCCC3)C2=O)c(F)cc1Cl`, the AC50 in assay [1] was 0.104 µM (active). In addition, the outcome in assay [2], in assay [3], in assay [12] and in assay [4] was inactive.
As for `CCCCCCC(C)OC(=O)COc1nc(F)c(Cl)c(N)c1Cl` (stereo not given), the compound was called inactive in assay [11] and in assay [4].
Consider `O=C(c1ccccc1)C1CCCCC1`, for which the call in [4] was inactive.
For the compound `C[C@]12CC[C@@H]3c4ccc(O)cc4C[C@@H](CCCCCCCCCS(=O)CCCC(F)(F)C(F)(F)F)[C@H]3[C@@H]1CC[C@@H]2O` (stereo not given in full), the compound was classed as inactive in assay [4].
With `c1ccc2[nH]c(-c3cscn3)nc2c1`, the call in [11], in assay [12] and in assay [4] was inactive.
Turning to `COc1nc(C)nc(NC(=O)NS(=O)(=O)c2ccccc2OCCCl)n1`, the result in assay [11] was inactive.
